Some test systems named below: NCI-H23 lung; NCI-H226 lung; HOP-62 NSCLC; NCI-H460 lung; HOP-92 NSCLC; NCI-H522 lung; A549/ATCC NSCLC; 786-0 renal; COLO 205 colon; DU-145 prostate; K-562 leukemia; MALME-3M melanoma; MDA-MB-231 breast; RXF 393 renal; SF-268 CNS; SF-295 CNS; SF-539 CNS; UACC-257 melanoma; M14 melanoma.
Common to all, as to experiment: NCI-60 one-dose screen, 48 h (100 = growth as untreated, 0 = no growth, -100 = all killed)
Settings in all cases: 10 µM unless noted

The panel holds about 83,000 compounds, 20% with a hit somewhere; the sample as a whole holds those more often.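 Single-dose data. Exposure time 48 hours. Values below 10 considered active.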 A number with no mark means an inactive call. The source made the active and inactive calls.

Here are results for eight molecules from PubChem BioAssay (NCI).

Take `c1ccc(CO[C@H]2CO[C@H]3[C@@H]2OC[C@@H]3Oc2ccc(Nc3ncnc4ccsc34)cc2)cc1`: the growth is 62.6% in the assay with NCI-H23 lung; 80.3% in the assay with NCI-H226 lung; 86.5% with HOP-62 NSCLC; 84.5% in the assay on NCI-H460 lung; 65% with HOP-92 NSCLC; 70.4% in the assay with NCI-H522 lung. Besides, the growth in the assay on A549/ATCC NSCLC was 81.7%; in the assay with 786-0 renal, 87.2%; with COLO 205 colon, 71.8%; in the assay on DU-145 prostate, 89%; in the assay with K-562 leukemia it was 62.1%; in the assay with MALME-3M melanoma, 53.4%. Also, the growth was 71.7% with MDA-MB-231 breast; 83.1% with RXF 393 renal; 78% with SF-268 CNS; 63.3% in the assay on SF-295 CNS; 73.1% in the assay with SF-539 CNS; 78% in the assay with UACC-257 melanoma. In the assay with M14 melanoma, the growth is 79.5%.
`COc1ccc2c(c1OC)C(=O)O[C@H]2[C@H]1c2c(cc3c(c2OC)OCO3)CCN1C`: the growth in the assay with NCI-H23 lung was 92.5%; in the assay with NCI-H226 lung, 99.6%; with HOP-62 NSCLC, 98.1%; in the assay with NCI-H460 lung, 105%; with HOP-92 NSCLC, 97%; with NCI-H522 lung, 92%. For the same molecule, the growth was 99.5% in the assay with 786-0 renal; 104% in the assay on COLO 205 colon; 117% in the assay on DU-145 prostate; 66.4% in the assay on K-562 leukemia; 92.2% with MALME-3M melanoma; 104% in the assay with MDA-MB-231 breast. Moreover, the growth was 108% with RXF 393 renal; 110% in the assay on SF-268 CNS; 94.1% with SF-295 CNS; 98.9% in the assay with SF-539 CNS; 95.2% with UACC-257 melanoma; 94.8% in the assay on M14 melanoma.
For `CCOC(=O)c1c(C)nc2c(c1N)CC(=O)N2Cc1ccc(F)cc1`, the growth in the assay on NCI-H23 lung is 99.8%; in the assay on NCI-H226 lung, 90.8%; in the assay with HOP-62 NSCLC it was 82.1%; with NCI-H460 lung, 99.7%; with HOP-92 NSCLC it was 71.5%; in the assay with NCI-H522 lung it was 63.7%. Also, the growth in the assay on A549/ATCC NSCLC is 90.8%; in the assay with 786-0 renal, 98.3%; in the assay on COLO 205 colon, 103%; in the assay on DU-145 prostate, 100%; in the assay with K-562 leukemia, 93.3%; in the assay on MALME-3M melanoma, 116%. The growth was 97.9% in the assay on MDA-MB-231 breast; 101% with RXF 393 renal; 96.4% in the assay with SF-268 CNS; 95.3% in the assay with SF-295 CNS; 92.9% with SF-539 CNS; 96% in the assay with UACC-257 melanoma. For the same molecule, the growth with M14 melanoma is 94.8%.
For `C/C(=C(/c1ccccc1)c1ccc(N2C(=O)c3cccc4c(N5CCN(C)CC5)ccc(c34)C2=O)cc1)c1ccccc1`, the growth is 59.7% with NCI-H23 lung; 69.6% in the assay with NCI-H226 lung; 86.1% in the assay with HOP-62 NSCLC; 83.3% with NCI-H460 lung; 67.4% with HOP-92 NSCLC; 81.5% in the assay with NCI-H522 lung. The growth with A549/ATCC NSCLC was 71.1%; with 786-0 renal, 87.6%; in the assay on COLO 205 colon, 81.1%; with DU-145 prostate it was 82.8%; with K-562 leukemia, 9.2% (active); in the assay on MALME-3M melanoma, 81.4%. Moreover, the growth in the assay with MDA-MB-231 breast is 94.5%; in the assay on RXF 393 renal, 74.8%; in the assay on SF-268 CNS, 96.2%; in the assay on SF-295 CNS it was 83.3%; in the assay on SF-539 CNS, 72.3%; in the assay with UACC-257 melanoma, 79.8%. In addition, the growth in the assay with M14 melanoma was 85.6%.
On to `O=C(N/N=C/c1ccc(Cl)cc1)c1ccc(C(F)(F)F)nc1Nc1cccc(C(F)(F)F)c1`, for which the growth is -36.7% (active) with NCI-H23 lung; 21.2% in the assay with NCI-H226 lung; 43.5% in the assay on HOP-62 NSCLC; 6.99% (active) with NCI-H460 lung; -0.43% (active) in the assay with HOP-92 NSCLC; 8.57% (active) in the assay on NCI-H522 lung. The growth is 19.5% in the assay with A549/ATCC NSCLC; 23.1% in the assay with 786-0 renal; 13.2% in the assay on DU-145 prostate; 1.81% (active) in the assay on K-562 leukemia; 50.4% in the assay with MALME-3M melanoma; 16% with MDA-MB-231 breast. Further, the growth with RXF 393 renal was 42.6%; in the assay on SF-268 CNS, 2.52% (active); in the assay with SF-295 CNS it was -22.9% (active); in the assay on SF-539 CNS it was 3.47% (active); in the assay on UACC-257 melanoma, 20%; with M14 melanoma it was 42.7%.
In the case of `COc1cccc2nc3n(c12)C(c1c(F)cccc1F)SC3` (stereo not given), the growth with NCI-H23 lung was 94.8%; in the assay on NCI-H226 lung it was 82.7%; in the assay with HOP-62 NSCLC it was 104%; with NCI-H460 lung it was 99%; in the assay with HOP-92 NSCLC, 46.4%; in the assay on NCI-H522 lung, 80.4%. Besides, the growth with A549/ATCC NSCLC was 98%; in the assay on 786-0 renal it was 101%; in the assay on COLO 205 colon it was 106%; in the assay on DU-145 prostate, 128%; with K-562 leukemia, 84.6%; in the assay on MALME-3M melanoma, 101%. Moreover, the growth in the assay with MDA-MB-231 breast is 93.2%; in the assay with RXF 393 renal, 105%; in the assay with SF-268 CNS, 108%; in the assay with SF-295 CNS it was 99.9%; in the assay with SF-539 CNS, 95.7%; in the assay with UACC-257 melanoma it was 100%. Further, the growth with M14 melanoma is 111%.
For `CCc1cccc2c1S/C(=C/c1ccc(Cl)cc1)C2=O`, the growth in the assay with NCI-H23 lung was 79.6%; in the assay on NCI-H226 lung, 87.2%; with HOP-62 NSCLC, 80.9%; in the assay on NCI-H460 lung it was 102%; with HOP-92 NSCLC, 83.5%; in the assay with NCI-H522 lung, 91.7%. The growth is 97.4% with A549/ATCC NSCLC; 100% with 786-0 renal; 108% with COLO 205 colon; 107% in the assay on DU-145 prostate; 80.1% with K-562 leukemia; 87.5% with MALME-3M melanoma. The growth with MDA-MB-231 breast is 87.6%; in the assay on RXF 393 renal, 105%; in the assay with SF-268 CNS, 93%; in the assay on SF-295 CNS, 96.7%; with SF-539 CNS it was 89.1%; in the assay with UACC-257 melanoma it was 105%. For the same molecule, the growth in the assay with M14 melanoma is 99.1%.
Consider `CNC(=O)c1cc(-n2ccc3cc(NC(=O)c4ccc(N5CCOCC5)c(C(F)(F)F)c4)ccc32)ccn1`, for which the growth with NCI-H23 lung is 64%; in the assay on NCI-H226 lung it was 51.7%; with HOP-62 NSCLC, 62%; with NCI-H460 lung, 68.4%; in the assay on HOP-92 NSCLC, 60.5%; in the assay with NCI-H522 lung, 52%. Moreover, the growth in the assay with A549/ATCC NSCLC was 46.3%; with 786-0 renal, 47.8%; with COLO 205 colon, 42.9%; in the assay on DU-145 prostate it was 76%; in the assay with K-562 leukemia it was 25.5%; with MALME-3M melanoma, 73.9%. Besides, the growth with MDA-MB-231 breast was 77.7%; with RXF 393 renal, -2.7% (active); in the assay with SF-268 CNS, 88.3%; in the assay with SF-295 CNS, -3.1% (active); in the assay with SF-539 CNS it was 30.6%; in the assay with UACC-257 melanoma it was 84.3%. Besides, in the assay on M14 melanoma, the growth was 62.4%.
